Measurements published in PubChem BioAssay AID651820 (National Center for Advancing Translational Sciences (NCATS), 2012).
Several values for one entry are separate records, joined by “and”; a condition that tells them apart may be missing. Equal values may be shown once. Hit rate of the full screen: of about 340,000 compounds, about 12,000 (3.5%) were called active. About 18% were inconclusive and are not listed. Calls come from the whole dose curve; as a rule, active = well fitted inhibition curve with a large enough effect; inconclusive = small, poorly fitted or top-dose-only effect, or another doubt; inactive = no such curve, though single readings can be large or run the other way. This excerpt belongs to a sample that is enriched for actives.

assay: qHTS Assay for Inhibitors of Hepatitis C Virus (HCV); details: Huh7.5.1 HCVcc-Cre infection, luciferase reporter, 44 h; series mostly up to 41.8 µM; activity change, negative = inhibition: at the top concentration
Method in brief: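 Seed cells (1,000/well) for 4 h; treat with compound and infect with HCVcc-Cre, moi about 0.5. Incubate 44 h, then detect luciferase activity.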
% is set by controls: 0 for no effect and ±100 for the full control effect; potency is the fitted concentration of half-maximal effect.

SMILES | activity change, negative = inhibition | Potency
CCCOc1ccccc1C1CC(=O)Nc2cc3c(cc21)OCO3 (centres undefined) |  | 2.24 µM (active) and 3.55 µM (active)
CNc1nc(=O)n(C2CCCO2)cc1C (centres undefined) | 29.5% (inactive) | 
COc1cc(C(=O)NC2CCN(C)CC2)ccc1Nc1ncc2c(n1)N(C1CCC(O)CC1)CCC(=O)N2C (centres undefined) | -26.6% (inactive) | 
COc1ccccc1NC(=O)CSc1nnc(Cn2nnc(-c3ccccc3)n2)n1-c1ccccc1 |  | 31.6 µM (active)
CC(Nc1nc(C(F)(F)F)nc2ccccc12)c1cccs1 (centres undefined) |  | 10 µM (active)
Cc1ccc(S(=O)(=O)N2[C@@H](c3cccc(Cl)c3)C(C(=O)O)=CC[C@H]2c2ccc(Cl)c(Cl)c2)cc1 | 22.6% (inactive) | 
Cc1nn(C)cc1/C=N/NC(=O)c1sc2ccccc2c1Cl | -3.97% (inactive) | 
Cn1c(=O)n(Cc2ccco2)c(=N)c2c3c(sc21)CCCC3 |  | 10 µM (active)
O=C(N/N=C/c1cc(Br)c(O)c([N+](=O)[O-])c1)C(O)(c1ccccc1)c1ccccc1 | 1.49% (inactive) | 
CCOc1ccc(S(=O)(=O)N2CCCCC2)cc1NC(=O)CN1CCCC1c1cccs1 (centres undefined) |  | 4.47 µM (active)
Cc1ccc(CN2CC(C(=O)N3CCN(S(=O)(=O)c4ccccc4)CC3)CC2=O)cc1 (centres undefined) | 1.97% (inactive) | 
CCC1([N+](=O)[O-])COC(c2ccc(C(C)C)cc2)OC1 (centres undefined) | -0.561% (inactive) | 
C#CCNc1ccc(C(=O)OCC)cc1 | 20.7% (inactive) | 
Brc1ccccc1CN1CCC(Cc2ccccc2)CC1 | 13.6% (inactive) | 
NC(N)=Nc1nc(-c2ccccc2)c2cc(Cl)ccc2n1 |  | 11.2 µM (active)
CC(C)(CNC(=O)CNC(=O)C1CCCCC1)N1CCOCC1 | 7.89% (inactive) | 
CC(C)(C)OC(=O)C[C@@H]1C/C=C\C[C@@H](CC(=O)N[C@H](CO)Cc2ccccc2)C(=O)NC[C@@H](c2ccccc2)OC1=O | 2.19% (inactive) | 
CCOC(=O)/C=C/c1ccc(C(F)(F)F)cc1S(=O)(=O)NC(C)(C)C | 4.83% (inactive) | 
COC(=O)c1ccc(/C=C/c2c(-c3ccc(OC)cc3)sc3ccccc23)cc1 | 20.7% (inactive) | 
Cc1ccc(OCCC(=O)Nc2ccc(S(=O)(=O)Nc3nccs3)cc2)cc1 | 8.18% (inactive) | 
COc1ccccc1N(CC(=O)Nc1ccc(C)cc1Cl)S(=O)(=O)c1cccs1 | -23.6% (inactive) | 
NS(=O)(=O)c1ccc(CNC(=S)NC(=O)c2ccco2)cc1 | 13.4% (inactive) | 

SMILES | activity change, negative = inhibition | Potency
O=[N+]([O-])c1ccc(NS(=O)(=O)c2ccccc2)c(Cl)c1 | -7.59% (inactive) | 
c1ccc(CCc2ccccn2)cc1 | 21.4% (inactive) | 
Cc1cccc(C(=O)OCC(=O)Nc2sc3c(c2C#N)CCC3)c1 | 8.66% (inactive) | 
Cc1cccc(NC(=O)N2CC3CC(C2)c2cccc(=O)n2C3)c1 (centres undefined) | 18.3% (inactive) | 
Cc1csc(=O)n1CC(=O)OCC(=O)N(CC(C)C)c1c(N)n(Cc2ccccc2)c(=O)[nH]c1=O | 0.0195% (inactive) | 
O=c1ccc2c(-c3ccccc3S(=O)(=O)O)c3ccc(O)c(O)c3oc-2c1O | -10.9% (inactive) | 
O=C(CNCc1cccs1)Nc1cc(S(=O)(=O)N2CCCC2)ccc1Cl |  | 10 µM (active)
COc1ccccc1NC1=NC2(CCCC2)N=C(N)N1 | 8.21% (inactive) | 
Clc1c(OCCCn2ccnc2)ccc2ccccc12 |  | 14.1 µM (active)
Cc1nccn1CC(=O)N/N=C/c1ccc(O)c(O)c1 | 11.8% (inactive) | 
Cc1ccc(S(=O)(=O)n2oc(=O)c(C3CCCCC3)c2N)cc1 | -14.1% (inactive) | 
CCN1C(=O)[C@@H]2[C@@H](c3ccc(-c4cccc(Cl)c4)cc3)N3CCC[C@@]3(C(=O)OC)[C@@H]2C1=O | -20.2% (inactive) | 
CCN1CCN(C(=O)N(Cc2ccc(Cl)cc2)S(=O)(=O)c2ccc(C)cc2)CC1 | 13.5% (inactive) | 
O=C(Nc1nc2ccc([N+](=O)[O-])cc2s1)c1ccncc1 | -3.8% (inactive) | 
CCCCCCCCCCOC(=O)Cn1c(COc2ccc(C)cc2)[n+](C)c2ccccc21 |  | 31.6 µM (active)
O=C(CNS(=O)(=O)c1ccc2c(c1)OCCCO2)N1CCN(c2ccc(F)cc2)CC1 | -5.91% (inactive) | 
O=C(CSCC(=O)Nc1cccc([N+](=O)[O-])c1)Nc1ccccc1 | 11.5% (inactive) | 
COc1ccc(NC(=O)CCCNC(=O)Cn2cnc3sc4c(c3c2=O)CCCC4)cc1OC | -21% (inactive) | 
COc1ccccc1CNC(=O)CSc1nc(=O)n(Cc2ccncc2)c2c1CCC2 | 3.26% (inactive) | 
O=C(CSc1nc2ccccc2c(=O)n1CCCO)N1CCc2ccccc21 | -6.38% (inactive) | 
C/C(=N\NC(=O)Cc1ccc(Br)cc1)c1cccnc1 | 11% (inactive) | 
CC1(C)Cc2ccccc2-c2[nH]c(=S)[nH]c(=O)c21 | 25.9% (inactive) | 

SMILES | activity change, negative = inhibition | Potency
Cc1ccc(Cl)cc1N1CCN(C(=O)c2cccc3c(=O)c(C)c(-c4ccccc4)oc23)CC1 |  | 10 µM (active)
CC(C)CC1NC(=O)c2cc(Cl)ccc2-n2c1nc1ccccc1c2=O (centres undefined) | 11.4% (inactive) | 
Cc1cccc(C(=O)NCCCN(C)CCCNC(=O)c2cccc(C)c2)c1 | -16.5% (inactive) | 
CN(C(=O)CN1C(=O)NC(C)(CCc2ccccc2)C1=O)c1ccccc1 (centres undefined) | 16.1% (inactive) | 
NN=C(NN=Cc1ccccc1)c1ccccc1 | 4.38% (inactive) | 
CCN(CC)S(=O)(=O)c1ccc(Cl)c(C(=O)NC(C)C(c2cccs2)N2CCCC2)c1 (centres undefined) |  | 14.1 µM (active)
O=c1c2ccccc2nc2n1C(CSc1ccc(F)cc1)CN2 (centres undefined) | 12.2% (inactive) | 
CCCOc1ccc(C2=CSC3=NCCN23)cc1Cl |  | 11.2 µM (active)
O=C(O)c1ccc(S(=O)(=O)N2CCC(Cc3ccccc3)CC2)cc1 | 17% (inactive) | 
O=C(NN=CC=Cc1ccccc1)C(O)C(O)C(=O)NN=CC=Cc1ccccc1 (centres undefined) | 14.2% (inactive) | 
COc1ccc(/C=C2/CCCc3ccccc3C2=O)cc1 | -7.8% (inactive) | 
COc1cc(OC)cc(C(=O)NCC(=O)OCC(=O)NC(C)CCc2ccccc2)c1 (centres undefined) | 4.6% (inactive) | 
Cc1cccc(NC(=O)c2sc3nc4c(c(-c5ccco5)c3c2N)CCC4)c1 | -12.9% (inactive) | 
O=c1nc(NO)ccn1C1CCCO1 (centres undefined) | 12.9% (inactive) | 
CCS(=O)(=O)c1cc([N+](=O)[O-])c(Sc2ccccc2N)s1 |  | 7.08 µM (active)
CC(C)(C)OC(=O)C[C@@H]1C/C=C\C[C@H](CC(=O)N[C@@H](CO)Cc2ccccc2)C(=O)N[C@H](Cc2ccccc2)COC1=O | -11.5% (inactive) | 
COc1ccccc1Cn1c(=S)[nH]c2cc(C(=O)N3CCN(C)CC3)ccc2c1=O | 4.3% (inactive) | 
O=c1[nH]c(CN2CCOCC2)nc2cc(Cl)ccc12 | 3.38% (inactive) | 
CCOc1ccc(S(=O)(=O)N2CCC(C(=O)NCC(=O)Nc3cccc(Cl)c3C)CC2)cc1 | 5.38% (inactive) | 
CCN(C[C@H]1N[C@@](Cc2ccccc2)(C(=O)OC)[C@H]2C(=O)N(Cc3ccccc3)C(=O)[C@@H]12)C(=O)c1ccc(C)cc1 | -2.26% (inactive) | 
